Each structure is given as a SMILES string. Hit rate of the full screen: of about 130,000 compounds, about 1,200 (0.92%) were called active.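 Rule for the calls: active = inhibition above the mean plus 3 SD, with well images judged a real hit on visual review (cut at about 60% in these data, passing the limit was not always enough); inconclusive = inhibition over the cutoff but images rejected on review; inactive = inhibition not above the cutoff.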 For the sample, actives were picked, then their nearest neighbours and some compounds at random.

This experiment can be described thus: insulin gene promoter suppression in islet cells – imaging, TRM-6 cells (human fetal islet line), eGFP reporter, cell count, primary screen (AID 1273;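 for normalized cell count: cells exposed to compound for 48 h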). Conditions: at 2 µM, reporter expression induced with tamoxifen; inhibition: stronger effect = higher value; normalized cell count: measured here: cell count, toxicity.
Turning to `COc1ccccc1CSc1nc2ccccc2[nH]1`, the inhibition is -54.8% (inactive) and the normalized cell count turned out to be 124%.
For `Cc1cc(NC(=O)CSc2nc3ccccc3n2CC(C)C)no1`, in that order: -41.7% (inactive) and 96.4%.
For `COCC(=O)Nc1ccc(Br)cc1`, in that order: 73.3% (active) and 43.9%.
As for `CCCc1nc2scc(-c3ccc(C)cc3)c2c(=O)n1N`, the inhibition is 81.5% (active) and the normalized cell count turned out to be 78.3%.
For `Cc1ccc(NC(=O)CSc2nnc(-c3cnccn3)n2Cc2ccco2)cc1C`, in that order: -21.6% (inactive) and 100%.
For `Cc1nc2ccccc2c(-c2ccccc2)c1C(=O)c1ccccc1`, in that order: 27.5% (inactive) and 64.5%.
For `Cc1ccc(OCCCn2c(=O)oc3ccccc32)cc1`, in that order: -26.7% (inactive) and 84.1%.
For the compound `Nc1ccc(-c2nnc(-c3ccc(-c4ccccc4)cc3)o2)cc1`, the inhibition is 46.7% (inactive) and the normalized cell count came to 46.6%.
For `COC(=O)Cn1c(=NC(=O)c2cc(OC)c(OC)c(OC)c2)sc2cc(OC)ccc21`, in that order: -14.3% (inactive) and 101%.
For `Cc1ccc(N/C=C/C(=O)c2ccccc2)cc1C`, in that order: 7.69% (inactive) and 107%.
For `CCCN(CC(=O)Nc1ccccc1C)C(=O)c1cc(=O)[nH]c2ccccc12`, in that order: -38.5% (inactive) and 49.2%.
Regarding `CCc1nnc(NS(=O)(=O)c2ccc(NC(=S)NC(=O)c3cccs3)cc2)s1`, the inhibition was -11.1% (inactive) and the normalized cell count was found to be 96.4%.
On to `CNS(=O)(=O)c1ccc(NC(=O)C2CC(=O)N(c3ccc(Cl)cc3)C2)cc1` (stereo not given), for which the inhibition was 63.6% (inactive) and the normalized cell count is 32.9%.
For `Cc1nn(-c2ccc([N+](=O)[O-])cc2)c(N)c1-c1ccccc1`, in that order: 25% (inactive) and 95.4%.
In the case of `O=C(CNCc1ccc(Cl)cc1)Nc1cccc(C(=O)O)c1`, the inhibition is 38.5% (inactive) and the normalized cell count was determined as 79.9%.
For `N/C(=N\OC(=O)N1c2ccccc2Sc2ccccc21)c1ccc(Br)cc1`, in that order: 79.3% (active) and 124%.
For `O=C(CSc1nnc(-c2cccs2)n1Cc1ccco1)c1ccc2c(c1)OCO2`, in that order: 17.6% (inactive) and 96.9%.
For `COc1ccc(OC)c(NC(=O)CCN2CCC(C)CC2)c1`, in that order: 34.2% (inactive) and 86.9%.
As to `O=[N+]([O-])c1ccc(N2CCN(S(=O)(=O)c3ccc4ccccc4c3)CC2)cc1NCc1ccco1`, the inhibition was -18.5% (inactive) and the normalized cell count was 121%.
In the case of `NC(=O)c1ccc(CN2CCC(Cc3ccccc3)CC2)cc1`, the inhibition was -347% (inactive) and the normalized cell count was 40.1%.
`CCSC1=NCCN1S(=O)(=O)c1ccc(F)cc1`: the inhibition was 7.69% (inactive) and the normalized cell count was 130%.
For `CCOC(=O)c1ccc(NC(=O)C2CC(=O)Nc3nc4ccccc4n32)cc1` (stereo not given), in that order: -36.4% (inactive) and 131%.
Turning to `C=C(C)Cn1c(C)cc(C)c(S(=O)(=O)c2ccccc2C)c1=O`, the inhibition is 78.4% (active) and the normalized cell count amounted to 40.9%.
For `COCC(=O)Nc1cc(C(=O)OC)cc(C(=O)OC)c1`, in that order: 12.8% (inactive) and 127%.
For `N/C(=N\OC(=O)COc1ccc([N+](=O)[O-])cc1)c1ccc(Br)cc1`, in that order: -81.2% (inactive) and 113%.

For the origin of these results see PubChem BioAssay AID1273 (Columbia University Molecular Screening Center, 2008).
